Reference: PubChem BioAssay (EPA / NIEHS)
Records with an inconclusive call do not appear. Active and inactive are the calls of the source. Rule for the calls, unless noted: active = hit-call score of the fitted dose curve at least 0.9, where 1 is the maximum; inactive = score below 0.9.

How the values were obtained:
[1] = CCTE_Shafer_MEA_dev_firing_rate_mean: CCTE's Neural Network Formation Assay for Mean Firing Rate, Shafer Lab (AID 2284031)
Method in brief: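 Extracellular spike frequency, AUC over DIV 5–12 recordings, in rat cortical neuron MEA cultures dosed from plating; loss direction vs DMSO.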

[2] = CCTE_Shafer_MEA_dev_per_burst_spike_percent: CCTE's Neural Network Formation Assay for Percent of Spikes in a Burst, Shafer Lab (AID 2284032)
Method in brief: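 Value is trapezoidal AUC over recordings on days 5, 7, 9 and 12 of the well-mean fraction of spikes falling in single-electrode bursts; rat cortical cultures exposed continuously from plating, treatment renewed DIV 5 and 9, fitted downward against DMSO.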

[3] = CCTE_Shafer_MEA_dev_active_electrodes_number: CCTE's Neural Network Formation Assay for Number of Active Electrodes, Shafer Lab (AID 2284040; active = hit-call score of the fitted dose curve at least 0.9, where 1 is the maximum)
Method in brief: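 Developing rat cortical networks on MEAs, exposed DIV 0–12. Value is the AUC of active-electrode counts (≥5 spikes/min) from days 5, 7, 9, 12, relative to DMSO.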

[4] = CCTE_Shafer_MEA_dev_burst_rate: CCTE's Neural Network Formation Assay for Burst Rate, Shafer Lab (AID 2284042)
Method in brief: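 Primary rat cortical neurons on PEI-coated 48-well MEA plates (laminin added with cells at plating) (16 electrodes/well), exposed from plating to day 12, dosing renewed at DIV 5 and 9. Burst rate averaged over active electrodes, recorded DIV 5, 7, 9, 12, summarized as AUC; loss versus DMSO.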

[5] = CCTE_Shafer_MEA_dev_bursting_electrodes_number: CCTE's Neural Network Formation Assay for Number of Bursting Electrodes, Shafer Lab (AID 2284043; active = hit-call score of the fitted dose curve at least 0.9, where 1 is the maximum)
Method in brief: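 Counted: electrodes with burst rate ≥1 per 2 min in each well. Cells: primary rat cortex, 1.5 x 10^5/well, on 16-electrode MEA wells. Exposure: DIV 0–12, compound renewed DIV 5 and 9. Recording days 5, 7, 9, 12; AUC vs DMSO baseline.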

[6] = CCTE_Shafer_MEA_dev_per_burst_interspike_interval: CCTE's Neural Network Formation Assay for Burst Interspike Interval, Shafer Lab (AID 2284044)
Method in brief: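 Developmental network-formation MEA in primary rat cortical cultures with exposure spanning days 0–12. Within-burst ISI is averaged per well and integrated across recording days by area under the curve, with DMSO as negative control baseline.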

[7] = CCTE_Shafer_MEA_dev_burst_duration_mean: CCTE's Neural Network Formation Assay for Mean Burst Duration, Shafer Lab (AID 2284045)
Method in brief: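 Network-formation assay in primary rat cortical neurons; treatment spans twelve days of development. Mean burst duration per well is integrated by trapezoidal AUC and fitted in the loss-of-signal direction against DMSO baseline.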

[8] = CCTE_Shafer_MEA_dev_interburst_interval_mean: CCTE's Neural Network Formation Assay for Mean Interburst Interval, Shafer Lab (AID 2284046);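 note: well-mean interburst interval of bursting electrodes as AUC over four recording days; curve fitted for decrease in interburst interval relative to DMSO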
Method in brief: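 Recordings on days 5, 7, 9 and 12 give well-mean interburst interval across actively bursting electrodes, summarized as area under the curve. Cultures: rat cortical neurons, continuous exposure from day 0, compound renewed at feeds; decrease analyzed versus DMSO.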

[9] = CCTE_Shafer_MEA_dev_inter_network_spike_interval_mean: CCTE's Neural Network Formation Assay for Mean Inter-network Spike Interval, Shafer Lab (AID 2284047)
Method in brief: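 Primary rat cortical neurons on 16-electrode MEA wells, exposed from plating day 0 through DIV 12, compound renewed at DIV 5 and 9 media changes. Mean interval between network-spike peaks recorded DIV 5, 7, 9, 12; collapsed as trapezoidal AUC, fitted downward versus DMSO.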

[10] = CCTE_Shafer_MEA_dev_network_spike_number: CCTE's Neural Network Formation Assay for Number of Network Spikes, Shafer Lab (AID 2284048);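 note: synchronized bursts across electrodes counted on days 5 7 9 12 and integrated as AUC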
Method in brief: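 Extracellular recordings from 16-electrode wells track network formation in rat cortical cultures under continuous treatment from plating. The endpoint is network spike number, expressed as AUC across DIV 5–12 relative to DMSO vehicle.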

[11] = CCTE_Shafer_MEA_dev_network_spike_peak: CCTE's Neural Network Formation Assay for Mean Number of Electrodes in Network Spike, Shafer Lab (AID 2284049)
Method in brief: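 Continuous 12-day exposure of rat cortical cultures, starting at plating, on MEA plates. Endpoint: electrodes participating in network-spike peaks, AUC across DIV 5–12, DMSO as negative control.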

[12] = CCTE_Shafer_MEA_dev_spike_duration_mean: CCTE's Neural Network Formation Assay for Mean Spike Duration, Shafer Lab (AID 2284051);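 note: mean network spike duration pooled as area under curve over DIV 5 to 12 recordings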
Method in brief: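 Primary rat cortical neurons on 16-electrode MEA wells (PEI-coated, laminin in plating drop), exposed from plating through DIV 12 with compound renewed at DIV 5 and 9. Mean network-spike duration recorded DIV 5, 7, 9, 12; trapezoidal AUC across days, DMSO baseline.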

[13] = CCTE_Shafer_MEA_dev_network_spike_duration_std: CCTE's Neural Network Formation Assay for Standard Deviation of Network Spike Duration, Shafer Lab (AID 2284052);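 note: area under curve of spike duration SD across recording days 5 to 12; hits are decreases in network spike duration SD versus DMSO vehicle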
Method in brief: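 Primary rat cortical neurons on PEI-coated 16-electrode MEA wells, exposed from plating day 0 through day 12 with compound renewed at DIV 5 and 9. Network spike duration SD recorded on days 5, 7, 9, 12, collapsed as trapezoidal AUC; loss-of-signal fit versus DMSO.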

[14] = CCTE_Shafer_MEA_dev_per_network_spike_spike_number_mean: CCTE's Neural Network Formation Assay for Mean Number of Spikes in a Network Spike, Shafer Lab (AID 2284053)
Method in brief: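 Primary rat cortical neurons on 48-well, 16-electrode MEA plates were exposed from plating to DIV 12, with dosing renewed on DIV 5 and 9. Spikes per network spike (0.05 s peak window) were recorded on DIV 5, 7, 9 and 12 and collapsed as trapezoidal AUC versus DMSO.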

[15] = CCTE_Shafer_MEA_dev_per_network_spike_spike_percent: CCTE's Neural Network Formation Assay for Percent of Spikes in a Network Spike, Shafer Lab (AID 2284054)
Method in brief: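 Developing networks of rat cortical neurons are dosed at day 0 and recorded extracellularly four times up to day 12. The endpoint is the area under the curve of percent spikes in network spikes, fitted in the negative direction relative to DMSO.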

[16] = CCTE_Shafer_MEA_dev_correlation_coefficient_mean: CCTE's Neural Network Formation Assay for Mean Correlation Coefficient, Shafer Lab (AID 2284093)
Method in brief: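 Spontaneous activity recorded on days 5, 7, 9 and 12 post-plating; pairwise spike correlations are averaged across active electrodes and collapsed to an area-under-curve. Rat cortical cultures are dosed from plating through 12 days, with compound renewed at media changes.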

[17] = UKN2_HCS_IMR90_neural_migration: University of Konstanz (UKN) Leist Lab Neural Crest Cell Migration Assay in human induced IMR90 Pluripotent Stem Cells (UKN2) (AID 2284204); settings: actives raise or lower the signal
Method in brief: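 Using a 96-well stopper format with PLO/laminin/fibronectin coating, neural crest cells from iPSC migrate in cytokine-supplemented N2-S medium; after 24 h, chemicals are applied for a further 24 h, then cells are imaged after dye staining.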

[18] = IUF_NPC1b_proliferation_BrdU_72hr: Leibniz Research Institute for Environmental Medicine (IUF) 72-hour Neural Progenitor Cell Bromodeoxyuridine (BrdU) Proliferation Assay (NPC1b) (AID 2284207)
Method in brief: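 Neural progenitor spheres of human fetal origin are treated for three days; BrdU added for the last 16 h is quantified by luminescence ELISA, with DMSO as baseline and EGF/FGF omission as positive control.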

[19] = IUF_NPC1a_proliferation_area_72hr: Leibniz Research Institute for Environmental Medicine (IUF) 72-hour Neural Progenitor Cell Proliferation Area Assay (NPC1a) (AID 2284208)
Method in brief: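 Proliferation is scored as sphere area gain in primary human fetal neural progenitors treated for 72 h in EGF/FGF-containing medium. Viability, LDH and BrdU readouts come from the same wells.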

[20] = IUF_NPC1_viability_72hr: Viability Assessment at 72 hours in the Leibniz Research Institute for Environmental Medicine (IUF) Neural Progenitor Cell Proliferation Assay (NPC1) (AID 2284209)
Method in brief: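 Three-day continuous exposure of human neural progenitor spheres under EGF/FGF-driven proliferation; cell viability scored by alamar blue signal versus DMSO.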

[21] = CCTE_Mundy_HCI_Cortical_Synap_Neur_Matur_NeuriteSpotCountPerNeuriteLength: CCTE's Synaptogenesis and Neurite Maturation Assay in rat cortical cells for Neurite Spot Count per Neurite Length, Mundy Lab (AID 2284210)
Method in brief: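 Neurite-associated synapse density (synaptophysin puncta per unit neurite length) is measured by fluorescence high-content imaging in rat cortical cultures treated from DIV 7 and fixed at DIV 12, with DMSO as negative control.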

[22] = CCTE_Mundy_HCI_Cortical_Synap_Neur_Matur_BPCount: CCTE's Synaptogenesis and Neurite Maturation Assay in rat cortical cells for Branch Point Count, Mundy Lab (AID 2284211)
Method in brief: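 In this multiplexed morphology assay, cortical cells from rat receive chemicals at DIV 7 and are fixed at DIV 12, then immunostained and imaged; branch points are counted, with DMSO as baseline.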

[23] = CCTE_Mundy_HCI_Cortical_NOG_NeuriteCount: CCTE's Neurite Outgrowth Assay in rat cortical cells for Neurite Count, Mundy Lab (AID 2284212);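 note: cells fixed about two days after chemical exposure began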
Method in brief: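 Rat cortical primary cells; compound added 2 h post-plating, 1/10 dilution of working solution. Anti-betaIII-tubulin/AF488 ICC; ArrayScan neurite count vs DMSO.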

Measured: AC50

CC(C)c1nn(C(=O)NC(C)(C)C)c(=O)n1N
inactive: [1] | [2] | [3] | [4] | [5] | [6] | [7] | [8] | [9] | [10] | [11] | [12] | [13] | [14] | [15] | [16] | [17] | [19] | [20] | [21] | [22] | [23]
active: [18] 2010 nM
